MCF10A rerep: DNA re-replication induction in MCF 10a cells; MCF 10A DNA re-replication, Hoechst nuclear intensity, 48 h; AID 624296; 350,000 tested, 2.9% active; Potency, µM (highest dose often 46.1 µM), for the others: at the highest dose activity, positive = re-replication, actives largely listed as activators; also: % of control where 0% means no effect; nearly all actives have a fitted effect of over 50% in size
ELG1 repair inh: inhibitors of ELG1-dependent DNA repair in HEK293T cells. AID 504467. HEK293T ELG1-luciferase reporter, luminescence, 16 h; DNA damage induced by 5-fluorouridine. Potency, µM (doses to about 46.1 µM), for the others: at the top dose activity change, negative = inhibition, actives largely listed as inhibitors. 330,000 tested, 2.3% active; also: % is scaled to controls: 0 for no effect and ±100 for the full control effect; nearly all actives have a fitted effect of over 55% in size
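DMSO vehicle served as the neutral condition. Each well held 2,000 cells given 5-fluorouridine plus compound; after 16 hr at 37 °C/5% CO2, ONE-Glo was added and luciferase measured 30 min later.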
p53 reactivator: mutant p53 re-activation in reporter cells; H1299 p53-A138V BP100-luciferase reporter, luminescence, 24 h; Potency, µM (titrated, usually from 92.2 µM), inactives show at the top dose activity change, positive = activation, usual class: activators; 320,000 tested, 0.063% active; AID 504706; also: % of control where 0% means no effect; nearly all actives have a fitted effect of over 45% in size
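H1299 (p53-null), stable ts p53-A138V + BP100-Luc; 1000 cells/well, Opti-MEM/10% FBS; cpd 4 pt, 1:5; 24 h, 37 deg C, 5% CO2; detection reagent 10 min RT; luminescence.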
ELG1 genotoxic: induces genotoxicity in HEK293T cells with luciferase-tagged ELG1. HEK293T ELG1-luciferase reporter, luminescence, 16 h. Potency, µM (doses to about 46 µM), for the others: at the top dose activity change, positive = activation, actives largely listed as activators. 330,000 tested, 1.3% active; also: % of control where 0% means no effect; nearly all actives have a fitted effect of over 60% in size
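HEK293T cells expressing luciferase-tagged ELG1 were treated with compound or DMSO for 16 hr at 37°C. Luciferase activity was then read after 30 min with ONE-Glo at room temperature; rising signal flags genetic stress.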
SW480 rerep: DNA re-replication induction in SW480 cells. SW480 DNA re-replication, Hoechst DNA content imaging, 48 h. Potency, µM (highest dose often 46.1 µM), inactives show at the top dose re-replication activation, hits mostly activators. 340,000 tested, 1.8% active; also: % of control where 0% means no effect; nearly all actives have a fitted effect of over 55% in size
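Quantitative HTS format with DMSO vehicle controls; 48 hr drug incubation at 37 C, then 40 min Hoechst staining and scanning imager measurement at 405 nm excitation.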
AT treatment: potential ataxia-telangiectasia treatments restoring KAP-1 phosphorylation; 320,000 tested, 0.19% active; F2112 A-T fibroblasts, KAP-1 phosphorylation AlphaLISA; neocarzinostatin DNA damage 30 min before lysis; Potency, µM (highest dose often 57.5 µM), without a hit: at the highest dose activation, most hits filed as activators; AID 485349; also: % of control where 0% means no effect; nearly all actives have a fitted effect of over 45% in size
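hTERT-immortalized A-T patient fibroblasts (F2112), 500 cells/well in OPTI-MEM, 1% FBS, got compounds for 60 min, then NCS for 30 min at 37C. Lysates were then assayed for phospho-KAP-1 by AlphaLISA (anti-pKAP1 donor, anti-KAP1 acceptor beads), 6 hr at 25C.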
Starred values were filed as active, the others as inactive; ? = inconclusive; . = no result given; [ ] = dose if it differs, or a comment. Hits are enriched below; roughly 7.1% of the tested compounds scored in any of these assays. Calls follow the shape of the dose curve; as a rule, active = well fitted curve in the direction sought with a large enough effect; inconclusive = small, poorly fitted or top-dose-only effect, or another doubt; inactive = no such curve, though single readings can be large; an effect the other way counts as inactive or inconclusive. Potency is read from the fitted curve at half-maximal effect.

SMILES	MCF10A rerep	ELG1 repair inh	p53 reactivator	ELG1 genotoxic	SW480 rerep	AT treatment
C[C@H]1CN([C@@H](C)CO)C(=O)c2cccc(NC(=O)c3nc4ccccc4s3)c2O[C@H]1CN(C)C(=O)Nc1ccc(F)cc1	-17%	?	-2%	-4%	8%[9.22 µM]	1%
CCOc1ccc(N(CC(=O)N/N=C(\C)c2cccc(NC(C)=O)c2)S(=O)(=O)c2ccccc2)cc1	1%	?	-1%	-7%	-11%	-2%
CCOC(=O)Cc1cnc(NC(=O)CSc2nc3ncnc(N)c3[nH]2)s1	0.65µM*	-12%	0%	-2%	?	2%
COc1ccccc1-c1cc(C(=O)N2CCN(c3ccc(F)cc3)CC2)no1	1%	?	?	-4%	-5%	-2%
CN(C)c1cccc(NC(=O)c2ccco2)c1	21%	?	5%	6%	3%	1%
COc1ccc(C(=O)c2cc([N+](=O)[O-])ccc2N2CCN(C)CC2)cc1	8.2µM*	?	-3%	-4%	?	4%
Cc1ccccc1C(=O)N1CCCC(N2CCN(Cc3ccc4c(c3)OCO4)CC2)C1 (stereo unspecified)	11%	?	11%	-4%	15%	-7%
COc1ccc(NC(=O)C2CC(c3ccc(OC)c(OC)c3)=NO2)cc1OC (stereo unspecified)	13%	-9%	0%	0%	-2%	2%
COc1ccc(NC(=O)c2oc3ccccc3c2C)cn1	6%	-2%	-2%	2%	-2%	-7%
O=C(Nc1ccccc1N1CCCCC1)c1ccc(F)c(S(=O)(=O)N2CCOCC2)c1	10%	13µM*	-6%	-6%	-23%	1%
O=C1OCC2=C1C(c1ccc(F)cc1)c1cc3c(cc1N2)OCO3 (stereo unspecified)	?	?	-1%	12%	0.16µM*	-2%
COc1c(C)cccc1C(=O)Nc1ccc(N2CCOCC2)c(Cl)c1	-1%	?	?	8.2µM*	-4%	.
COc1ccc(NS(=O)(=O)c2ccc3c(c2)NC(=O)CO3)c(OC)c1	1%	13%	0%	1%	3%	7%
S=C(Nc1ccc(Cl)cc1)NC1CC2CCCC(C1)N2C1CC1 (stereo unspecified)	-14%	?	-6%	-4%	-4%	.
Cc1ccc(OCc2nc3ccccc3[nH]2)cc1	2%	?	?	?	-1%	0%
CN(C(=O)c1cccs1)C1(C)CCS(=O)(=O)C1 (stereo unspecified)	-9%	6%	-7%	0%	-18%	0%
COc1cc(NC(=O)c2cc3c(C)nc4ccccc4c3o2)cc(OC)c1OC	1%	7.3µM*	-5%	-7%	-2%	4%
CCOC(=O)c1[nH]c2ccc(OC)cc2c1NC(=O)CN1CCc2ccccc2C1	?	16µM*	-8%	-6%	4%	10%
O=C(O)c1ccc(N2C(=O)CSC2=S)cc1	17%	.	.	.	-10%	.
C=CCNC(=O)[C@H]1N2C(=O)c3ccccc3C2SC1(C)C (stereo partly specified)	-4%	6%	5%	2%	12%	-5%
Cc1ccoc1C(=O)N1CCCC(CCC(=O)N2CCN(c3ccccn3)CC2)C1 (stereo unspecified)	-2%	21µM*	-1%	-8%	-1%	5%[11.5 µM]
CCC1CCC(N2CCN(c3cccc(OC)c3)CC2)CC1 (stereo unspecified)	5.2µM*	-5%	-4%	-5%	-54%	5%
O=C(NCc1cccnc1)c1ccc([N+](=O)[O-])o1	15µM*	0%	-11%	-6%	2.9µM*	2%
O=C(CCc1ccccc1)NC(NC(=S)Nc1cccc(Cl)c1)C(Cl)(Cl)Cl (stereo unspecified)	5.8µM*	?	-12%	-3%	-11%	0%
CCCn1c(N)c(N(CCOC)C(=O)c2cc(C)cc(C)c2)c(=O)[nH]c1=O	-34%	4%	2%	-3%	-19%	4%
SMILES	MCF10A rerep	ELG1 repair inh	p53 reactivator	ELG1 genotoxic	SW480 rerep	AT treatment
CCc1c(C)nc2ncnn2c1NCCc1ccc(OC)cc1	2.5µM*	?	-4%	-3%	5.6µM*	-4%
Cc1ccc(SCc2cn3cccnc3n2)cc1	2%	?	?	?	-8%	3%
COc1cc(C2CC(c3cccs3)=NN2C(=O)CCl)ccc1OC(F)F (stereo unspecified)	16µM*	0%	-19%	-6%	25%	4%
CCOC(=O)c1c(S(=O)(=O)NCC(=O)NCc2ccc(C)cc2)c(C)n(C)c1C	1%	9%	8%	-2%	-3%	-2%
O=C(COc1ccccc1)NCc1ccccc1	0%	?	4%	11%	-4%	0%
CCOc1cccc(C(=O)NC(=S)Nc2ccccc2)c1	2%	?	?	?	-5%	9%
CCN(CC)C(=O)OCCc1cc2ccccc2c(=O)o1	?	18%	6%	4%	-74%[9.22 µM]	3%
CCOC(=O)C1(Nc2nccs2)Sc2ccccc2NC1=O (stereo unspecified)	13µM*	7.3µM*	-12%	0%	15µM*	7%
CCN1C(=NCc2ccco2)N[C@@H](c2cccc(F)c2)C(C(=O)OC)=C1C	-6%	0%	.	0%	-12%	-17%
CC(=O)NC(=S)Nc1cccc2c(C)cc(C)nc12	0%	5%	5%	-2%	13%	10%
CC1=NN(C(N)=S)C(=O)C1N=Nc1ccc(C)cc1C (stereo unspecified)	.	?	?	11µM*	.	.
Cc1cc(C(=O)O)ccc1N/C=C1\CCCC(C)C1=O (stereo unspecified)	9%	?	1%	?	3%	4%
CC1Cc2c([nH]c(=O)n(-c3ccccc3)c2=O)O1 (stereo unspecified)	0%	.	.	.	-9%	.
O=C(O)CC(NC(=O)CCc1ccccc1)c1ccc(Cl)cc1 (stereo unspecified)	-3%	-5%	4%	0%	1%	5%
Cc1ccc(-c2ccccc2NC(=O)CS(=O)CC(=O)Nc2ccc(C)c(Cl)c2)o1 (stereo unspecified)	26µM*	-15%	2%	1%	?	-2%
CCN(CC)S(=O)(=O)c1cccc(NC(=O)CC2CCCC2)c1	2%	?	0%	-29%	-2%	2%
COc1ccc(N2CC(C(=O)N[C@H](C(=O)NC3CCCCC3)C(C)C)CC2=O)cc1 (stereo partly specified)	1%	1%	1%	0%	-7%	1%
NNc1nc2c(-c3ccc(Cl)cc3)nnn2c2ccccc12	5.8µM*	?	23%	13%	8.2µM*	11%
Cc1cc(N2CCOCC2)nc2ccc(NC(=O)CCC(=O)N3CCCC(C)C3)cc12 (stereo unspecified)	4%	?	26%	?	-5%	23%
CCC(C)[C@H](NC(=O)N1CC(=O)Nc2ccccc21)C(=O)N1CCC(C(=O)O)CC1 (stereo partly specified)	-1%	?	3%	2%	10%	-1%
